Measurements: PubChem BioAssay (NCATS)
“And” between values parts separate entries of the source, which are not always exact repeats. Identical values can stand only once. Inconclusive results are not listed. A call without a number means that no potency is given here. The source made the active and inactive calls. Unless noted, the call rests on the fitted dose curve; in most records, active means well fitted curve in the direction sought with a large enough effect; inconclusive means small, poorly fitted or top-dose-only effect, or another doubt; inactive means no such curve, though single readings can be large; an effect the other way counts as inactive or inconclusive.

Tests used:
[1] = target: Alpha-galactosidase A (Homo sapiens) (UniProt P06280); assay: Counterscreen for Glucocerebrosidase Inhibitors: qHTS Assay for Human alpha-Galactosidase at pH 4.5 (AID 992)
How it was run: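 Human enzyme (2 nM) with 80 uM 4-methylumbelliferyl alpha-D-galactopyranoside in 50 mM citric acid, 0.005% Tween-20, pH 4.5, 20 min at room temperature. Compounds 0.7 nM–77 uM; fluorescence Ex 365/Em 440 after pH 10 stop; AC50 from Hill fits.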

[2] = target: alpha-glucosidase (Oryza sativa, rice) (UniProt Q653V4); assay: Counterscreen for Glucocerebrosidase Inhibitors: qHTS Assay for Rice alpha-Glucosidase at pH 5.0 (AID 997)
How it was run: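 Rice alpha-glucosidase (4 nM final) with 400 uM 4-methylumbelliferyl-alpha-D-glucopyranoside in citrate buffer pH 5.0, 20 min at room temperature, stopped at pH 10; fluorescence 365/440 nm, compounds 0.7 nM–77 uM, AC50 from Hill fits.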

[3] = qHTS Assay for Lipid Storage Modulators (AID 1519; calls by dose curve; further: potency means the concentration at half of the fitted maximal effect); settings: Drosophila S3 cells, BODIPY lipid droplet/cell ratio, laser cytometry, cells loaded with oleic acid; for activity change, negative = inhibition: at 57.5 µM (top of the series)
How it was run: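 Cells seeded at 5,000 per well were treated with compounds over a concentration series and loaded with oleic acid (400 uM, as added). Lipid droplet fluorescence (488 nm excitation, 500-530 nm channel) was read by laser-scanning cytometry and normalized to 20 uM Triacsin C.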

[4] = target: DNA repair nuclease/redox regulator APEX1 (Homo sapiens) (UniProt P27695); assay: qHTS Validation Assay for Inhibitors of the Human Apurinic/apyrimidinic Endonuclease 1 (APE1) (AID 1705;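 further: TAMRA fluorescence gain over two minutes as APE1 cuts a quenched THF abasic duplex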)
How it was run: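 Human APE1 was preincubated with compound for 15 min at room temperature, then 50 nM (final) THF-abasic double-stranded DNA substrate bearing 5'-TAMRA and 3'-BHQ-2 was added. Incision-driven fluorescence rise (ex 525/em 598 nm) was read kinetically.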

[5] = Counterscreen for APE1 Inhibitors: Fluorescent Dye Displacement Validation Assay (AID 1707)
How it was run: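 Thiazole Orange (250 nM) bound to 50 nM TAMRA-labelled dsDNA with tetrahydrofuran abasic site; displacement by DNA-binding compounds lowers fluorescence. Buffer 50 mM Tris-HCl pH 7.5, 50 mM NaCl, 2 mM MgCl2, 0.01% Tween-20; endpoint read at 480/540 nm.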

[6] = target: Endonuclease 4 (Escherichia coli (strain K12)) (UniProt P0A6C1); assay: Counterscreen for APE1 Inhibitors: qHTS Validation Assay for Inhibitors of Endonuclease IV (AID 1708)
How it was run: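 2 nM enzyme was preincubated with compounds for 15 min at room temperature in 50 mM Tris-HCl pH 7.5, 50 mM NaCl, 2 mM MgCl2, 1 mM DTT, 0.01% Tween-20. 50 nM THF-abasic TAMRA/BHQ-2 duplex substrate started the reaction.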

[7] = qHTS for differential inhibitors of proliferation of Plasmodium falciparum line GB4 (AID 1816); settings: Potency: Plasmodium falciparum GB4 proliferation inhibition;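 further: parasite growth measured after 72 h incubation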; further: potency means the concentration at half of the fitted maximal effect
[8] = qHTS for differential inhibitors of proliferation of Plasmodium falciparum line 3D7 (AID 1876); further: potency means the concentration at half of the fitted maximal effect
[9] = qHTS for differential inhibitors of proliferation of Plasmodium falciparum line 7G8 (AID 1815);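 further: parasite growth measured after three days of incubation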; further: potency means the concentration at half of the fitted maximal effect
[10] = Validation of Assay for Modulators of Lamin A Splicing (AID 1459; active means well fitted curve in the direction sought with a large enough effect in the signal ratio; the % refers to the signal ratio;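 further: cells exposed to compound for two days before reading; ratio rise marks activators and ratio drop marks inhibitors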)
How it was run: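 S3 HeLa cells stably expressing a lamin A-EGFP splicing minigene and DsRed2 were seeded at 600 cells/well in Opti-MEM with 2% FBS, pin-dosed, and incubated 48 hrs at 37 °C, 5% CO2. Laser-scanning cytometry (488 nm) gave GFP/RFP total intensity ratio.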

[11] = measured here: cell count channel max response
[12] = measured here: lipid channel max response

Chain of DNA repair nuclease/redox regulator APEX1 (Homo sapiens) (P27695 whole entry, looked up): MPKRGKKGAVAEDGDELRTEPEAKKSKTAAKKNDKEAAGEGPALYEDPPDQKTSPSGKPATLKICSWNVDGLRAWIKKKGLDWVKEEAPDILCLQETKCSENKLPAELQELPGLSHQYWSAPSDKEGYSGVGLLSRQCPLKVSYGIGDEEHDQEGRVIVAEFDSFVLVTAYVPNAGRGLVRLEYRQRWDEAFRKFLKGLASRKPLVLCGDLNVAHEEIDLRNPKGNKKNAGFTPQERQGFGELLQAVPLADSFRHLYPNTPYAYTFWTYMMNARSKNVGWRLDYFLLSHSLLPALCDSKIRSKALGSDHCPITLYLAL
Chain of Alpha-galactosidase A (Homo sapiens) (P06280 whole entry, looked up): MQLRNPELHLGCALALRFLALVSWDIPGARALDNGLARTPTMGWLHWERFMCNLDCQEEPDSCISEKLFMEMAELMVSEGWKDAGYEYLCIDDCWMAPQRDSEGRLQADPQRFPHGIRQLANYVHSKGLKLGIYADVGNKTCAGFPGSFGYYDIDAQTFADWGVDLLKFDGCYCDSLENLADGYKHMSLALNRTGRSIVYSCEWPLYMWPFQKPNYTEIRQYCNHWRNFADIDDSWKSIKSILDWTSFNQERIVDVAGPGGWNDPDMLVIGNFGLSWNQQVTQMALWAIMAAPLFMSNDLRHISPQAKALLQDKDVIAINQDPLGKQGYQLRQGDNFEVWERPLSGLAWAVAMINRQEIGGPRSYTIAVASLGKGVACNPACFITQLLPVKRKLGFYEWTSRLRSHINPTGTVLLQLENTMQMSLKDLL

| SMILES | outcome [1] | outcome [2] | activity change, negative = inhibition [3] | max response [3, 11] | max response [3, 12] | Potency [4] | Potency [5] | Potency [6] | Potency [7] | Potency [8] | Potency [9] | outcome [10] | Potency [3] |
| --- | --- | --- | --- | --- | --- | --- | --- | --- | --- | --- | --- | --- | --- |
| O=c1[nH]c2ccccc2c2ccccc12 | inactive | inactive | 1.72% (inactive) | 17.8% | 20.4% | inactive | inactive | inactive | inactive | inactive | – | – | – |
| N=C(N)SCCc1cnc[nH]1 | inactive | inactive | 2.03% (inactive) | 1.98% | 5.06% | inactive | inactive | inactive | inactive | inactive | inactive | – | – |
| CC(=O)N[C@@H](Cc1c[nH]c2ccccc12)C(=O)OCc1cc(C(F)(F)F)cc(C(F)(F)F)c1 | inactive | inactive | -1.99% (inactive) | -16.3% | -17.3% | – | – | – | inactive | inactive | – | – | – |
| CCCCOC(=O)NS(=O)(=O)c1sc(CC(C)C)cc1-c1ccc(Cn2c(CC)nc3c(C)cc(C)nc32)cc1 | inactive | – | -0.147% (inactive) | 28.5% | 27.6% | – | inactive | – | 8.91 µM (active) | 11.2 µM (active) | 7.08 µM (active) | – | – |
| NC1(C(=O)O)CC1 | inactive | inactive | 3.79% (inactive) | 18.9% | 25.1% | inactive | inactive | inactive | – | 11.2 µM (active) | – | – | – |
| CN1CCc2cc(Cl)c(O)cc2[C@@H](c2ccccc2)C1 | – | – | 0.829% (inactive) | 25.8% | 26.8% | – | – | – | – | – | – | – | – |
| O=c1onc2cnc3ccccc3n12 | inactive | – | – | – | – | – | inactive | inactive | – | – | – | inactive | – |
| CC(C)NC[C@H](O)COc1cccc2ccccc12 | – | – | 8.19% (inactive) | 19.6% | 29.6% | – | – | – | – | – | – | – | – |
| CCCCOc1cc(CC2CNC(=O)N2)ccc1OC (stereo not drawn) | – | – | 7.3% (inactive) | 28.9% | 40.3% | inactive | inactive | inactive | – | inactive | – | – | – |
| CC(/C=C/c1cccc(Oc2ccc(F)cc2)c1)N(O)C(N)=O (stereo not drawn) | – | – | – | – | – | inactive | inactive | inactive | – | – | – | – | – |
| CCN1C(=O)C=CC1=O | inactive | inactive | 0.136% (inactive) | -19.7% | -18.9% | inactive | inactive | inactive | inactive | inactive | inactive | – | – |
| NC/C=C\C(=O)O | inactive | inactive | – | – | – | – | inactive | inactive | inactive | inactive | inactive | inactive | – |
| Nc1ccc2c3c(cccc13)C(=O)NC2=O | inactive | inactive | 0.251% (inactive) | -11.6% | -11.3% | – | – | inactive | – | – | – | – | – |
| COc1cc([C@@H]2c3cc4c(cc3[C@H](O)C3COC(=O)[C@@H]32)OCO4)cc(OC)c1OC (stereo partly drawn) | – | – | – | – | – | inactive | inactive | – | – | – | – | – | – |
| C[N+](C)(C)CC=O | inactive | inactive | -0.649% (inactive) | 50.2% | 40.1% | inactive | inactive | inactive | inactive | inactive | inactive | – | – |
| N[C@@H](Cc1c[nH]c2ccccc12)C(=O)O | inactive | inactive | 1.05% (inactive) | 61.2% | 63.3% | inactive | – | inactive | – | – | 11.2 µM (active) | – | – |
| CCCc1c(OCCCOc2ccc(OCC(=O)O)cc2)ccc(C(C)=O)c1O | inactive | inactive | 1% (inactive) | 51.1% | 51.4% | inactive | inactive | – | inactive | inactive | inactive | – | – |
| C/C(=C\c1ccc(C(=O)O)cc1)c1ccc2c(c1)C(C)(C)CCC2(C)C | inactive | – | -4.87% (inactive) and -0.58% (inactive) | -0.191% and 31.2% | -3.14% and 29.9% | inactive | inactive | – | inactive | – | – | – | – |
| Clc1nccc2c1ccc1ccccc12 | inactive | inactive | -1.52% (inactive) | -15.2% | -17.8% | – | inactive | – | inactive | inactive | inactive | – | – |
| CCCCCCCCCCCCCCCCCCOC[C@H](COP(=O)([O-])OCC[N+](C)(C)C)OC | – | – | 1.74% (inactive) | 55.6% | 57.7% | inactive | inactive | inactive | inactive | inactive | inactive | – | – |
| O=c1cc(-c2ccccc2)[nH]c2nc(Cl)ccc12 | inactive | inactive | 0.241% (inactive) | 61.8% | 65% | inactive | inactive | inactive | 14.1 µM (active) | – | 10 µM (active) | – | – |
| CN(C)S(=O)(=O)c1ccc2c(c1)/C(=C/c1cc3c([nH]1)CCCC3)C(=O)N2 | inactive | inactive | – | 59.5% | -52.8% | inactive | inactive | inactive | 5.01 µM (active) | 3.55 µM (active) | 4.47 µM (active) | – | 28.2 µM (active) |
| O=C1OC(=O)C2C3CCC(O3)C12 (stereo not drawn) | – | – | – | – | – | inactive | – | inactive | – | inactive | inactive | – | – |
| Fc1ccc(CN(C2=NCCN2)c2c(Cl)cccc2Cl)cc1 | inactive | inactive | – | – | – | inactive | inactive | inactive | 5.62 µM (active) | 11.2 µM (active) | 6.31 µM (active) | – | – |
| CC(C)(C)c1cc(/C=C(\C#N)C(N)=S)cc(C(C)(C)C)c1O | inactive | inactive | – | – | – | – | inactive | inactive | 7.94 µM (active) | 4.47 µM (active) | 7.94 µM (active) | – | – |
| O=C1Nc2ccc(I)cc2/C1=C/c1cc(Br)c(O)c(Br)c1 | inactive | inactive | – | – | – | – | inactive | inactive | 14.1 µM (active) | 14.1 µM (active) | 8.91 µM (active) | – | – |
